# High-throughput results deposited in PubChem by The Scripps Research Institute Molecular Screening Center.
# luminol inh ctr: luminol signal inhibition, Nox1 inhibitor counter-screen. HRP/luminol/H2O2 chemiluminescence counterscreen. inhibition, % at 6.7 µM. 0.4% of 16,000 active. AID 1823; note: reference of the scale not given here
# Nox1 inhibitor: inhibitors of human NADPH oxidase 1 (Nox1); HT29 cells, luminol chemiluminescence ROS; inhibition, % at 6.7 µM; AID 1792; Q9Y5S8; 0.81% of 16,000 active
# NOTCH ag: NOTCH pathway agonism | NOTCH signaling luciferase reporter cells, luminescence | activation, % at 2.5 µM | 0.4% of 15,000 active | AID 434982; in the data active = activation above about 2.2%
# PME-1 Maybr inh: PME-1 (human) inhibition, Maybridge primary screen | 0.5% of 16,000 active | Q9Y570 | inhibition, % at 9 µM | AID 2291 | recombinant PME-1, FP-Rh probe fluorescence polarization; in the data active = inhibition above about 30%
# S1P1 ag: S1P1 (human) receptor agonism; AID 1044; S1P1 agonist cell-based reporter assay; activation, % at 4.5 µM; 1.5% of 16,000 active; in the data active = activation above about 80%
# Target sequence (P21453 whole entry, looked up): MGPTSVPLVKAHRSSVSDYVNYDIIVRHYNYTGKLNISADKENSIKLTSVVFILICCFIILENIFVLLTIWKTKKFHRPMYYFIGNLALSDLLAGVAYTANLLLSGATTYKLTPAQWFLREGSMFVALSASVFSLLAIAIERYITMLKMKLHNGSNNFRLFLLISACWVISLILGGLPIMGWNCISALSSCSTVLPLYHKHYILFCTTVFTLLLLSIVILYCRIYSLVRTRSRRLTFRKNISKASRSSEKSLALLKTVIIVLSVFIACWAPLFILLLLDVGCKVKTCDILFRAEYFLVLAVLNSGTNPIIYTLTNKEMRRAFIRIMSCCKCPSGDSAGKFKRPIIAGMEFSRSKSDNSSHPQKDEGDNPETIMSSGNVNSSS
# rat GALR2 ag: agonists of rat galanin receptor 2 (GALR2); cell-based GALR2 agonist screen; activation, % at 10 µM; 0.5% of 16,000 active; in the data active = activation above about 15%
# * = called active by the depositor; nt = no result shown. Rows were chosen to be rich in hits. Some 4% of all compounds tested hit in one or more screens of this group. Cut-off read from the data, not from the text of the source, unless noted: active = inhibition above about 75%; inactive = the rest.
SMILES,luminol inh ctr,Nox1 inhibitor,NOTCH ag,PME-1 Maybr inh,S1P1 ag,rat GALR2 ag
Nc1nc(NCc2ccc(-c3cccs3)s2)n[nH]1,1,57,0,2,1,-4
Nc1cc(S(=O)(=O)O)c(N)c2c1C(=O)c1ccccc1C2=O,-16,0,nt,99*,-13,-8
CN(C)/C=C/C(=O)c1cccc(Cl)c1F,2,-59,0,-4,11,-8
O=C1Nc2ccccc2/C1=C\c1cccc2ccccc12,-1,-27,0,3,40,5
COc1cc(NC(=O)c2ccccc2)c(C)cc1N,4,17,0,0,-10,-5
CSc1cccc(NC(=S)NCCCO)c1,-17,-77,0,-7,7,-3
CCC(C)(C)C1CCc2c(sc(NC(=O)c3ccccc3C(=O)O)c2C#N)C1 (configuration not stated),2,39,1,33*,1,-4
Cc1nc2ccc([N+](=O)[O-])cc2nc1C,-1,7,0,0,-6,-7
S=c1[nH]c2cccnc2s1,100*,12,0,4,2,-1
CCOC(=O)c1ccc(NC(=O)C(=S)NCc2ccccc2)cc1,-1,-46,1,-4,-4,-5
CSC(=S)Nc1ccc(Br)cc1,5,2,0,-1,13,1
Fc1ccc(-c2ccc3ccccc3n2)cc1,-7,13,-1,3,1,-5
CSc1nc(NS(=O)(=O)c2cc(Cl)sc2Cl)nn1C,-4,-26,0,1,-4,-5
O=c1[nH]c2cccnc2[nH]c1=O,-1,-97,0,1,-1,2
Cn1nc(C(C)(C)C)cc1C(=O)Nc1cccnc1,3,-26,-1,-1,-16,-8
CCOC(=O)c1cc(=O)c2ccc(OC(=O)c3sc4ccccc4c3Cl)cc2o1,-6,6,-4,6,7,-5
O=C(NNC(=S)Nc1ccc(Cl)cc1)c1ncc(C(F)(F)F)cc1Cl,49,10,0,6,27,-3
NC(=O)c1ccc(-c2ncc3c(n2)-c2cc(F)ccc2OC3)cc1,-5,0,0,5,3,-5
N/C(=N\OCc1cc(Cl)cc2c1OCOC2)c1ccc(Cl)cc1,-2,-52,1,0,47,-8
O=C(NNc1nc(-c2cccs2)cs1)c1ccc(Cl)cc1,6,5,-1,5,-3,-8
COC(=O)c1sccc1NC(=S)NCCN1CCNC1=O,99*,20,0,5,-18,-5
CSc1cccc(NC(=S)NCc2ccc(C#N)cc2)c1,-4,14,0,61*,-5,-1
COc1ccccc1C1CCN(c2ccc(CO)cc2[N+](=O)[O-])CC1,-4,8,0,12,92*,-9
CC(C)(C)c1ccc(NC(=O)c2ccc(N3C(=O)CSCC3=O)cc2)cc1,1,-61,0,-39,93*,-6
N#CCCN(Cc1cccs1)C(=O)Nc1cccc(C(F)(F)F)c1,0,-55,-1,2,-2,42*
SMILES,luminol inh ctr,Nox1 inhibitor,NOTCH ag,PME-1 Maybr inh,S1P1 ag,rat GALR2 ag
O=C(CSc1ccc(Cl)cc1)Nc1ccc(Cl)cc1C(=O)NCc1cccs1,-1,-26,0,-2,-9,10
Nc1nc(NCc2cccnc2)n[nH]1,-6,77*,1,5,-2,-5
Cc1c(C)c(C)c(CSCc2n[nH]c(=S)n2-c2ccc(F)cc2)c(C)c1C,-1,2,-1,6,3,-3
CN1CCc2c(sc3nc(=S)[nH]c(Nc4ccccc4)c23)C1,-2,-2,1,8,7,-5
Cc1oc(C(C)(C)C)cc1C(=O)/C(C#N)=C/Nc1ncccn1,-4,-15,0,6,1,-6
O=S(=O)(Nc1ccc(N2CCCCC2)cc1)c1cc(Cl)sc1Cl,68,102*,0,7,-18,-5
Cn1ccc(NS(=O)(=O)c2ccc(N3C(=O)c4ccccc4C3=O)cc2)n1,0,-86,0,5,-8,-4
CC(C)(C)c1csc(NNC(=O)c2ccc(Cl)cc2)n1,0,85*,0,0,-4,-10
CCOC(=O)C(=CNc1cccc(-c2nn(C)cc2Br)c1)C(=O)OCC,-6,-17,-1,8,-40,-5
Cc1cc(C)c(C(=O)Nc2cccnc2)c(CC(C)(C)C(=O)O)c1,-1,41,0,7,82*,-6
COc1cccc(C(=O)CSc2nsc(SCC(=O)c3cccc(OC)c3)c2C#N)c1,0,88*,-1,0,-6,-8
CN(C)CCCNc1sc(-c2ccccn2)c([N+](=O)[O-])c1[N+](=O)[O-],7,-9,0,65*,2,-7
Cc1c(Br)cc2nsnc2c1C,2,-58,-1,-3,5,-8
O=[N+]([O-])c1ccc2nc3c(O)c4ccccc4c(O)c3nc2c1,3,24,-1,38*,-2,-7
CCCCCCSc1n[nH]c(=S)s1,96*,15,-1,6,36,-5
COc1ccc(Oc2ccc([N+](=O)[O-])c(Oc3ccc(OC)cc3)n2)cc1,3,-56,-1,6,88*,-5
FC(F)(F)c1cc(-c2ccc(-c3ccn[nH]3)o2)cc(C(F)(F)F)c1,3,1,0,-1,102*,1
CC(C)(C)c1ccc(NC(=O)C(Cl)Cl)c(Cl)c1,4,-18,0,0,11,-3
O=C(Nc1ccc(F)c(Cl)c1)c1cc(Br)ccc1O,-1,8,-1,7,109*,-12
CSc1sc(C(=O)O)cc1S(=O)(=O)C(C)C,-1,-41,0,0,2,-3
COC(=O)/C(=C\N(C)C)S(=O)(=O)c1cc(C)c(Cl)cc1C,0,-34,0,12,-7,-6
S=c1[nH]c(=S)c2ccccc2[nH]1,77*,-68,0,1,-4,-6
Brc1ccc(-n2cccc2)nc1,2,-32,0,-3,86*,-9
CSc1nnc(SC2=CC(=O)CC(c3ccccc3)C2)s1 (configuration not stated),-3,28,3.3*,9,60,-14
CSC(=NC12CC3CC(CC(C3)C1)C2)NC#N,1,-56,0,-5,-25,-3
COC(=O)c1cccc(NC(=O)CC2C(=O)NCCN2C(=O)c2ccccc2)c1 (configuration not stated),-1,-27,0,-4,-19,-4
O=C1NC(=S)N/C1=C\c1ccccc1Cl,75*,19,0,5,9,-2
Cc1cc(S(=O)(=O)Cc2ccc(NC(=O)C(Cl)(Cl)Cl)cc2)c(C)cc1Cl,1,-15,0,-2,5,16*
